G9a inh: blocks human histone lysine methyltransferase G9a; G9a H3K9 monomethylation, AlphaScreen, 2 h; 350,000 compounds, 8.8% hits; Potency, µM (top dose mostly 102 µM), most hits filed as inhibitors; note: nearly all actives have a fitted effect of over 75% in size
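Chemiluminescent proximity detection of H3K9 monomethylation, read after 10 min bead incubation in the dark. Reaction: 20 nM G9a, 500 nM biotin-H3K9 peptide, 20 uM SAM cofactor, 2 h, room temperature, following 15 min enzyme-compound preincubation.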
BAZ2B inh: inhibitors of human BAZ2B bromodomain | 360,000 compounds, 4.4% hits | AlphaScreen BAZ2B-H3K14Ac peptide displacement | Potency, µM (highest dose often 114 µM), most hits filed as inhibitors; note: nearly all actives have a fitted effect of over 60% in size
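Protein-peptide AlphaScreen: BAZ2B 50 nM, b-H3K14Ac 50 nM, 1x PBS pH 7.4 + 0.01% Tween-20. Preincubation 30 min RT; cpd 30 min RT (top 110 uM); beads 20 min RT, light-protected.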
HP1b chromo inh: blocks HP1-beta chromodomain binding to methylated histone tails | 390,000 compounds, 0.56% hits | Potency, µM (doses to about 114 µM), hits mostly inhibitors | P83916 | AID 540317 | AlphaScreen HP1-beta / biotin-H3K9me3 peptide binding; note: nearly all actives have a fitted effect of over 70% in size
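HP1-beta protein (50 nM final) preincubated 30 min at room temperature with biotinylated H3(1-18)K9me3 peptide (50 nM) in PBS pH 7.4, 0.01% Tween-20, then compound added for 30 min. AlphaScreen streptavidin donor/nickel chelate acceptor beads (10 ug/mL final), 30 min dark, luminescence read.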
GLS inh: blocks human kidney-isoform glutaminase activity; AID 624170; 410,000 compounds, 0.21% hits; Potency, µM (titrated, usually from 45.5 µM), most hits filed as inhibitors; O94925; GLS enzymatic activity, qHTS titration
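hKGA in 45 mM KH2PO4 pH 8.2, 0.02% Tween-20 with pin-transferred compounds; 1 mM L-glutamine (stock) plus glutamate oxidase/HRP/Amplex Red coupling added. Fluorescence read initially and after 30 min at RT.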
JMJD2A Tudor inh: blocks the human JMJD2A Tudor domain | O75164 | AlphaScreen JMJD2A-Tudor / H3K4me3 peptide binding | Potency, µM (doses to about 114 µM), actives largely listed as inhibitors | 390,000 compounds, 4.4% hits | AID 504339; note: nearly all actives have a fitted effect of over 50% in size
Each line names hits and unclear results; the compound was inactive in the other large screens. Most compounds without a hit are left out; they make up all but 10% or so of the library. Calls come from the whole dose curve; as a rule, active = well fitted curve in the direction sought with a large enough effect; inconclusive = small, poorly fitted or top-dose-only effect, or another doubt; inactive = no such curve, though single readings can be large; an effect the other way counts as inactive or inconclusive.

O=S(=O)(NCc1ccccc1)c1ccc2[nH]c3c(c2c1)CCCCC3	G9a inh 14µM, JMJD2A Tudor inh inconclusive
COc1ccc(NC(=S)N(CCC(C)C)C2CCN(C(C)C)CC2)cc1	none
Cc1c(NC(=O)CSc2ncn[nH]2)c(=O)n(-c2ccccc2)n1C	none
Cc1ccccc1-c1nnc(CN2CCN(C(=O)c3ccco3)CC2)o1	G9a inh inconclusive
COc1ccc(CCNS(=O)(=O)c2cn(C)nc2C)cc1OC	none
CC(C(=O)c1c[nH]c(C(=O)N=CN(C)C)c1)c1ncc(C(F)(F)F)cc1Cl (centres undefined)	none
Cc1cccc(C(=O)NC(=S)NNC(=O)Cc2ccccc2)c1	G9a inh 7.1µM
CCCN(CC(=O)NC(=O)NCc1ccccc1)CC(=O)Nc1ccc(F)c(F)c1F	none (no result: G9a inh, BAZ2B inh, HP1b chromo inh, JMJD2A Tudor inh)
Cc1cc(N2O[C@H]3C=C[C@@H]2C3)no1	JMJD2A Tudor inh 79µM (no result: G9a inh, BAZ2B inh)
O=C(N/N=C/c1ccc(Br)cc1)c1ccc(NC(=O)c2ccccc2)cc1	none (no result: G9a inh, BAZ2B inh)
COC(=O)CSc1nc(N)c(NC(=O)c2ccc(OC)c(OC)c2)c(=O)[nH]1	G9a inh inconclusive
CN(C1CCCCC1)S(=O)(=O)c1cc2c3c(c1)CCN3C(=O)CC2	none
COc1ccc(/C=N/NC(=O)c2nnn(-c3nonc3N)c2-c2cccc(OC)c2)cc1	none
O=C(c1ccc(F)cc1)N1CCCC(N2CCN(Cc3ccc4c(c3)OCO4)CC2)C1 (centres undefined)	none
COCCCn1c(=O)c2ccccc2n(Cc2ccccc2)c1=O	G9a inh 6.3µM, BAZ2B inh inconclusive
O=C1CC(c2ccccc2)CC(=O)C1Sc1ccc(Cl)cc1 (centres undefined)	none
COc1ccc(OC)c(NC(=O)NNC(=O)c2cc3occc3[nH]2)c1	G9a inh 50µM, BAZ2B inh inconclusive
O=[N+]([O-])c1ccc(COc2ccc(Br)cc2CN2CCOCC2)cc1	G9a inh 50µM, BAZ2B inh inconclusive, JMJD2A Tudor inh inconclusive
CCS(=O)(=O)c1ncc(N(Cc2ccco2)Cc2sccc2C)c(C(=O)Nc2cc(C)ccc2C)n1	BAZ2B inh inconclusive
COc1ccc(S(=O)(=O)N2CCC(C(=O)N[C@@H](C)C(=O)N3CCCCCC3)CC2)cc1	none
COc1ccc(C2C3=C(N=C4SCC(=O)N42)c2ccccc2CC3)cc1OC (centres undefined)	G9a inh 40µM, JMJD2A Tudor inh inconclusive
COc1ccccc1N/C(N)=N/c1nc(CSc2ccc(C)cc2)cc(=O)[nH]1	JMJD2A Tudor inh 79µM
O=C(NCCCn1ccnc1)C(F)(F)C(F)(F)C(=O)NCCCn1ccnc1	G9a inh 14.1µM, BAZ2B inh 20µM, JMJD2A Tudor inh inconclusive
O=C(/C=C\NCC(=O)c1ccccc1)c1ccc(F)cc1	G9a inh 11µM
Cc1nn(Cc2c(F)c(F)c(F)c(F)c2F)c(C)c1NC(=O)c1c([N+](=O)[O-])c(C)nn1C	none
COCCCNC(=S)N1CCN(c2nc(-c3ccccc3)cs2)CC1	BAZ2B inh inconclusive (no result: G9a inh)
COc1cc(/C=N/N=C/c2cc(OC)c(O)c(OC)c2)cc(OC)c1O	none
COc1ccc(N2CCN(CCCNC(=O)c3c(C)nn(-c4ccc(F)cc4)c3-n3cccc3)CC2)cc1	G9a inh 4.47µM, BAZ2B inh 50.1µM, JMJD2A Tudor inh inconclusive
CC(NC(=O)COC(=O)c1ccc(CO)cc1)C1CC2CCC1C2 (centres undefined)	none
COc1cc(C(C)=NNC(=O)c2ccncc2)ccc1O	JMJD2A Tudor inh 32µM (no result: G9a inh, BAZ2B inh)
O=C1/C(=C\c2ccco2)SC(=S)N1C1CCCCC1	BAZ2B inh 10µM (no result: HP1b chromo inh, GLS inh, JMJD2A Tudor inh)
CCOC(=O)c1nn(-c2ccc(C)cc2)c(=O)c2c(N)scc12	G9a inh 1.26µM, BAZ2B inh inconclusive, JMJD2A Tudor inh inconclusive
CCn1c(SCC(=O)N(C)CC(=O)Nc2ccc(OC)cc2)nnc1-c1ccco1	G9a inh 20µM
C/C(=N\NC(=O)C1COc2ccccc2O1)c1ccccn1 (centres undefined)	BAZ2B inh 25µM, JMJD2A Tudor inh 50µM
Cc1ccc(S(=O)(=O)N(CC(=O)N2CCCCCC2)c2ccccc2F)cc1	none
NCCCC[C@@H]1NC(=O)[C@H](CCC(=O)O)NC(=O)c2cc([N+](=O)[O-])cc(I)c2SC[C@@H](C(=O)NCC(N)=O)NC1=O	G9a inh 3.2µM, BAZ2B inh inconclusive, JMJD2A Tudor inh 22µM
COc1ccccc1NC(=O)c1cc2c(-c3ccccc3)nn(-c3ccccc3)c2s1	none
N#Cc1ccc(Oc2ccc(NC(=O)C3CC=CCC3C(=O)O)cc2)cc1 (centres undefined)	none
Cc1cc2cc(CN(Cc3ccco3)C(=O)NCc3ccccc3)c(=O)[nH]c2cc1C	G9a inh 50.1µM, BAZ2B inh inconclusive
CN1CCN(C(=O)/C(=C/c2ccco2)NC(=O)c2ccccc2)CC1	none
